# Measurements: PubChem BioAssay
# Where “and” joins values, the source holds several entries; their conditions need not be identical. Equal entries are not always repeated. Results filed as inconclusive are left out. Calls of active or inactive are those of the source. Rule as the data show it, unless noted: active = inhibition above about 80%; inactive = the rest.
# Columns and labels:
# [1] = viability loss in pontine glioma line – cell-based, SU-DIPG-XIII, MIPE4.0, CellTiter-Glo, qHTS, dose response (AID 1347061; cut-off not given, nearly all actives have AC50 up to about 37 µM;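 also: cells exposed to compound for 48 hours before readout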); settings: CellTiter-Glo ATP luminescence
# [2] = viability loss in pontine glioma line – cell-based, SU-DIPG-IV, MIPE4.0, CellTiter-Glo, qHTS, dose response (AID 1347063; cut-off not given, nearly all actives have AC50 up to about 30 µM;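 also: compound exposure lasted 48 hours before the viability readout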); settings: CellTiter-Glo ATP luminescence
# [3] = viability loss in pontine glioma line – cell-based, SU-DIPG-XIII, MIPE5.0, CellTiter-Glo, qHTS, dose response (AID 1347064; cut-off not given, nearly all actives have AC50 up to about 23 µM;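 also: cells exposed to compound for 48 hours before the viability read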); settings: CellTiter-Glo ATP luminescence
# [4] = viability loss in pontine glioma line – cell-based, SU-DIPG-XXV, MIPE5.0, CellTiter-Glo, qHTS, dose response (AID 1347065; cut-off not given, nearly all actives have AC50 up to about 26 µM;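 also: cells exposed to compound for 48 hours before ATP readout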); settings: CellTiter-Glo ATP luminescence
# [5] = JHH-DIPG-1 glioma cell viability, MIPE5.0 library, CellTiter-Glo luminescence, qHTS (AID 1347067; cut-off not given, nearly all actives have AC50 up to about 26 µM;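 also: cells exposed to compound for 48 hours before readout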); settings: JHH-DIPG-1 glioma viability, CellTiter-Glo ATP luminescence
# [6] = viability loss with induced miR-34 in A549 – imaging, A549 dox-inducible miR-34, nuclei and caspase counts, primary screen (AID 1347080;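 active = compounds whose cell count with miR-34 switched on is under 0.7 times the count with it off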); settings: A549 miR-34 inducible, Hoechst nuclei count, 48 h
# [7] = compounds altering HSF1 focus formation in cells – imaging, Selleck Cancer Library (AID 1347162; in the data active = plate-normalised HSF1 focus index below about 0.46); settings: human cells, HSF1 nuclear foci imaging, at 10 µM; SSMD: measured here: HSF1 foci SSMD mean; cell count: measured here: cell number; plate-normalised HSF1 focus index: stronger effect = lower value
# [8] = growth inhibition, single agent or in combination, cell-based, chromothripsis tumors, cisplatin or BGB combos (AID 1671449); settings: LFS_MB_P medulloblastoma cells;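 also: cells exposed for 96 hours; 0% = vehicle DMSO and 100% = killing by high DMSO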
# [9] = growth inhibition, single agent and combos, cell-based, chromothripsis tumors, cisplatin or BGB combos (AID 1671450); settings: HDN33 neuroblastoma cells, stronger effect = higher value;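 also: cells exposed to compound for four days; 0% = vehicle DMSO and 100% = cell killing by high DMSO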
# [10] = growth inhibition, single agents and combos, ICB984, cell-based, cisplatin or BGB combos, synergistic combos for chromothripsis tumors (AID 1671451; call rule not given here;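 also: cells exposed for 96 hours before readout; 0% = vehicle DMSO and 100% = killing by high DMSO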); settings: ICB984 medulloblastoma cells, drug combinations, stronger effect = higher value
# [11] = growth inhibition, single agents and combos, HTB85, cell-based, BGB or cisplatin IC20 combos, synergistic combos for chromothripsis tumors (AID 1671453); settings: HTB85 osteosarcoma cells, drug combinations, stronger effect = higher value;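 also: cells exposed for 96 hours before readout; 0% = vehicle DMSO and 100% = high DMSO killing control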
# [12] = growth inhibition, MDA-MB-436, cell-based, BGB or cisplatin combos, synergistic combos for chromothripsis tumors (AID 1671458; call rule not given here;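 also: cells exposed for 96 hours; 0% = vehicle DMSO and 100% = killing by high DMSO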); settings: MDA-MB-436 breast carcinoma growth inhibition, drug combinations, stronger effect = higher value
# [13] = BT084 cell growth, single and combined drugs, ICGC_MB145, cisplatin and BGB IC40 combos (AID 1671461); settings: BT084 medulloblastoma cells, drug combinations, stronger effect = higher value;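 also: cells exposed to drugs for 96 hours; 0% = vehicle DMSO and 100% = high DMSO full killing control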
# [14] = RCMB18 cell growth, single agent and combined, cisplatin and BGB IC40 combos (AID 1671462); settings: RCMB18 medulloblastoma cells, stronger effect = higher value;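 also: cells exposed to compound for four days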
# [15] = CRL1545 cell growth, single agent and combined, cisplatin and BGB IC20 combos (AID 1671464); settings: CRL1545 osteosarcoma cells, stronger effect = higher value;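 also: cells exposed to compound for 96 hours before readout; 0% = vehicle DMSO and 100% = high DMSO killing control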
# [16] = viability loss in pontine glioma line – cell-based, JHH-DIPG-1, MIPE4.0, CellTiter-Glo, qHTS, dose response (AID 1347062; cut-off not given, nearly all actives have AC50 up to about 27 µM); settings: JHH-DIPG-1 viability, CellTiter-Glo ATP luminescence
# [17] = growth inhibition of DIPG cells – cell-based, MIPE4.0 library, CellTiter-Glo luminescence, qHTS (AID 1347066; cut-off not given, nearly all actives have AC50 up to about 30 µM;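 also: cells exposed to compound for 48 hours before readout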); settings: SU-DIPG-VI viability, CellTiter-Glo ATP luminescence
# [18] = MELAS cybrid and Rieske KO viability enhancers – cell-based, MELAS cybrids, Rieske KO mouse fibroblasts, CellTiter-Glo, primary screen (AID 1508586;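 active = mean z-score across replicates of 1.96 or higher in either the MELAS or the Rieske mutant cell line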;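 also: z relative to plate mean and SD of compound and empty wells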); settings: low glucose
# [19] = growth inhibition of DIPG cells – cell-based, MIPE5.0 library, qHTS (AID 1347068; cut-off not given, nearly all actives have IC50 up to about 30 µM;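 also: cells exposed to compound for 48 hours before viability readout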); settings: SU-DIPG-XXV viability
# [20] = stronger effect = lower value, cell number ratio, induced over uninduced
# [21] = measured here: relative caspase fold change +Dox/-Dox
# [22] = measured here: total cells with miR-34 induction, stronger effect = lower value
# [23] = measured here: total cells without miR-34 induction
# [24] = measured here: with BGB IC20 combination, at 0.5 µM
# [25] = measured here: with cisplatin IC20 combination, at 0.5 µM
structure (smiles),measurement,setting,value
CC(C)(C)OC(=O)Nc1ccc(-c2cc(C(=O)NCCCCCCC(=O)NO)no2)cc1,AC50,[1],13.2 µM (active)
same,AC50,[2],2.64 µM (active)
same,AC50,[3],1.86 µM (active)
same,AC50,[4],2.95 µM (active)
same,AC50,[5],3.72 µM (active)
same,fold change,[6]; [20],1.08 (inactive)
same,fold change,[6]; [21],1.18
same,cell count,[6]; [22],3170
same,cell count,[6]; [23],2940
same,SSMD,[7],-0.325
same,cell count,[7],7020
same,plate-normalised HSF1 focus index,[7],0.983 (inactive)
same,inhibition,"[8]; at 0.5 µM, stronger effect = higher value",-18.3% (inactive) and -10.4% (inactive)
same,inhibition,"[8]; measured here: combination with BGB IC20, at 0.005 µM",-24.2% and -11.2%
same,inhibition,"[8]; measured here: combination with BGB IC40, at 0.005 µM",-24.3% and -8.96%
same,inhibition,"[8]; measured here: combination with BGB IC40, at 0.05 µM",-25.1% and 5.48%
same,inhibition,"[8]; measured here: combination with cisplatin, at 0.5 µM, stronger effect = higher value",-19.2% and 23.7%
same,inhibition,"[8]; measured here: combination with cisplatin, at 5 µM, stronger effect = higher value",70% and 74.7%
same,inhibition,"[9]; BGB combo, at 5 µM",75.4% and 95.4%
same,inhibition,[9]; at 0.5 µM,-11.6% (inactive) and 3.28% (inactive)
same,inhibition,"[9]; cisplatin combo, at 5 µM",84.3% and 99.1%
same,inhibition,[9]; [24],-23% and -2.22%
same,inhibition,[9]; [25],1.12% and 13.2%
same,inhibition,"[9]; single agent, at 5 µM",86.2% and 98%
same,inhibition,"[10]; BGB IC20 combo, at 0.005 µM",-9.7% and -9.21%
same,inhibition,"[10]; BGB IC40 combo, at 0.005 µM",-27.3% and -46%
same,inhibition,"[10]; BGB IC40 combo, at 0.05 µM",38.6% and 39.7%
same,inhibition,[10]; at 0.5 µM,-16.4% (inactive) and -21.9% (inactive)
same,inhibition,"[10]; cisplatin combo, at 0.05 µM",35.7% and 37.3%
same,inhibition,"[10]; cisplatin combo, at 0.5 µM",-28% and -20.5%
same,inhibition,"[10]; cisplatin combo, at 5 µM",-41.9% and -70.6%
same,inhibition,"[10]; measured here: 5 uM single agent, at 5 µM",-17.6% and -12.3%
same,inhibition,[11]; at 0.5 µM,-17.8% (inactive) and -4.69% (inactive)
same,inhibition,"[11]; measured here: with BGB IC20, at 0.5 µM",-25.7% and -17.1%
same,inhibition,"[11]; measured here: with BGB IC20, at 5 µM",49.9% and 86.7%
same,inhibition,"[11]; measured here: with cisplatin IC20, at 0.5 µM",-5.92% and 8.08%
same,inhibition,"[11]; measured here: with cisplatin IC20, at 5 µM",62.7% and 92.5%
same,inhibition,"[11]; single agent, at 5 µM",77.5% and 87.2%
same,inhibition,[12]; at 0.5 µM,-5.18% (inactive) and -14.7% (inactive)
same,inhibition,"[12]; measured here: BGB combination, at 0.5 µM",-6.05% and -29.4%
same,inhibition,"[12]; measured here: BGB combination, at 5 µM",54.7% and 62.5%
same,inhibition,"[12]; measured here: cisplatin combination, at 0.5 µM",-18.7% and -11.1%
same,inhibition,"[12]; measured here: cisplatin combination, at 5 µM",56.9% and 63%
same,inhibition,[13]; at 0.5 µM,9.8% (inactive) and 2.37% (inactive)
same,inhibition,"[13]; cisplatin combination, at 0.5 µM",8.11% and 13.2%
same,inhibition,"[13]; cisplatin combination, at 5 µM",29.8% and 83.8%
same,inhibition,"[13]; measured here: BGB IC40 combination 0.05 uM, at 0.05 µM",-31% and -31.3%
same,inhibition,"[13]; single agent, at 5 µM",33.2% and 32%
same,inhibition,[14]; at 0.5 µM,-13.3% (inactive) and 2% (inactive)
same,inhibition,"[14]; cisplatin combo, at 5 µM",55.6% and 86.3%
same,inhibition,"[14]; measured here: BGB IC40 combination, at 0.05 µM",43.9% and -7.68%
same,inhibition,"[14]; measured here: combination with cisplatin, at 0.5 µM",-24.8% and 36.6%
same,inhibition,"[14]; single agent, at 5 µM",42.9% and 30.3%
same,inhibition,[15]; at 0.5 µM,51.1% (inactive) and 53.4% (inactive)
same,inhibition,[15]; [24],34.6% and 54.1%
same,inhibition,[15]; [25],58.7% and 53.1%
same,inhibition,"[15]; single agent, at 0.05 µM",-13.9% and 7.41%
same,inhibition,"[15]; single agent, at 5 µM",94% and 95%
O=C1C(CCC(O)c2ccc(F)cc2)C(c2ccc(O)cc2)N1c1ccc(F)cc1 (configuration not stated),outcome,[1],inactive
same,outcome,[16],inactive
same,outcome,[17],inactive
same,fold change,[6]; [20],0.893 (inactive) and 0.906 (inactive)
same,fold change,[6]; [21],1.57 and 0.763
same,cell count,[6]; [22],7660 and 7830
same,cell count,[6]; [23],8580 and 8640
same,z-score,"[18]; MELAS cybrid survival, CellTiter-Glo 48 h, stronger effect = higher value",-0.505 (inactive)
same,z-score,"[18]; Rieske KO mouse fibroblast survival, CellTiter-Glo 72 h",-0.0457
CN(C[C@@H]1COCCO1)S(=O)(=O)Nc1ccc2ccc3ncc(-c4cnn(C)c4)cc3c(=O)c2c1,AC50,[1],2.64 µM (active)
same,AC50,[3],2.63 µM (active)
same,AC50,[4],2.09 µM (active)
same,outcome,[17],inactive
same,IC50,[19],3.32 µM (active)
